Results taken from PubChem BioAssay (EPA / NIEHS).
Inconclusive results are not listed. Active and inactive are the calls of the source. Rule for the calls: active = hit-call score of the fitted dose curve at least 0.9, where 1 is the maximum; inconclusive = response in the unintended direction; inactive = score below 0.9.

Assay: ACEA_ER_80hr: ACEA Biosciences xCELLigence Real-Time Cell Analysis on Estrogen Receptor Agonism for Proliferation (AID 2282667)
Details: T47D proliferation, impedance (xCELLigence), 80 h
In short: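 Impedance readout (RT-CES) of T47D proliferation at 80 h post-dose; gain of signal vs DMSO baseline. Compounds: 8 conc, 1:4 serial, top 100 uM final, ≤0.5% DMSO; biological duplicate.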
For `Clc1ccc(C2(Cn3cncn3)CC(Br)CO2)c(Cl)c1` (configuration not stated), the outcome was “inactive”. For `C=CCc1ccc(OC)cc1`, the outcome was “inactive”. In the case of `O=[N+]([O-])c1ccc(O)c([N+](=O)[O-])c1`, the AC50 is reported as 75.8 µM (active). With `c1ccc(N=NNc2ccccc2)cc1` the outcome was “inactive”. In the case of `Cc1cc(=O)[nH]o1`, the outcome is reported as “inactive”. In the case of `CCCCCCCCSC(=O)Oc1cc(Cl)nnc1-c1ccccc1`, the AC50 is reported as 50 µM (active). In the case of `CC1CN1P(=O)(N1CC1C)N1CC1C` (configuration not stated), the outcome is reported as “inactive”. With `CCOC(=O)CP(=O)(OCC)OCC` the outcome was “inactive”. In the case of `COc1ccc(C(O)(c2cncnc2)C2CC2)cc1` (configuration not stated), the outcome is reported as “inactive”. For `ClCc1cccnc1`, the outcome was “inactive”. With `C[C@]12CC[C@H](O)CC1=CC[C@@H]1[C@@H]2CC[C@]2(C)C(=O)CC[C@@H]12` the AC50 was 0.983 µM (active). For `Oc1c(I)cc(I)cc1I`, the outcome was “inactive”. With `P.[In]` the AC50 was 0.101 µM (active). In the case of `Clc1ccc(COC(Cn2ccnc2)c2ccc(Cl)cc2Cl)cc1` (configuration not stated), the outcome is reported as “inactive”. With `Fc1ccc(C2(Cn3cncn3)OC2c2ccccc2Cl)cc1` (configuration not stated) the outcome was “inactive”. With `CC(C)OC(=O)Nc1ccccc1` the outcome was “inactive”. With `CCc1ccccc1N` the outcome was “inactive”. In the case of `CC(C)c1cccc(C(C)C)c1O`, the outcome is reported as “inactive”. With `CC(C)(c1ccc(OCC2CO2)cc1)c1ccc(OCC2CO2)cc1` (configuration not stated) the outcome was “inactive”. With `ClCCBr` the outcome was “inactive”. For `CC(Br)C(=O)O` (configuration not stated), the outcome was “inactive”. For `Nc1cccc(Cl)c1`, the outcome was “inactive”. For `CCOP(=S)(OCC)Oc1ccc(S(C)=O)cc1` (configuration not stated), the outcome was “inactive”. In the case of `O=C(OC1CCCCC1)c1ccccc1C(=O)OC1CCCCC1`, the outcome is reported as “inactive”. With `CCOP(=S)(OCC)SCCS(=O)(=O)CC` the outcome was “inactive”. In the case of `NNC(=S)NN`, the outcome is reported as “inactive”. In the case of `CCSC(C)CC1CC(=O)C(C(CC)=NOC/C=C/Cl)=C(O)C1` (configuration not stated), the outcome is reported as “inactive”.
